# Measured values as given in the supplement of paper PMC7595190.
# Unmarked numbers belong to inactive results.
# Experiments:
# Experiment in all cases: CellTox Green cytotoxicity fluorescence relative to DMSO vehicle (fold of vehicle RFU); higher = more cell death (loss of membrane integrity), active = 2 or more
# CMK = test system: CMK
# How it was run: (§1)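 Cytotoxicity, a measure of lost membrane integrity, is reported as fluorescence expressed as fold of the DMSO vehicle. For this, MV4-11, CMK and Kasumi-1 cells (4.0 × 10^4 per well) were seeded with CellTox Green reagent in 96-well black optical-bottom plates. Individual compounds from the Selleckchem apoptosis library, diluted in DMSO, were tested at final 0.01, 0.1 and 1 µM against a 0.1% DMSO vehicle. Fluorescence was read at Ex 485 nm and Em 520 nm after 24, 48 and 72 h at 37 °C, 5% CO2.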
# Kasumi-1 = test system: Kasumi-1
# How it was run: as §1
# MV4-11 = test system: MV4-11
# How it was run: as §1
SMILES,"CellTox Green cytotoxicity fluorescence (CMK; 0.01 µM, 24 h)","CellTox Green cytotoxicity fluorescence (CMK; 0.01 µM, 48 h)","CellTox Green cytotoxicity fluorescence (CMK; 0.01 µM, 72 h)","CellTox Green cytotoxicity fluorescence (CMK; 0.1 µM, 24 h)","CellTox Green cytotoxicity fluorescence (CMK; 0.1 µM, 48 h)","CellTox Green cytotoxicity fluorescence (CMK; 0.1 µM, 72 h)","CellTox Green cytotoxicity fluorescence (CMK; 1 µM, 24 h)","CellTox Green cytotoxicity fluorescence (CMK; 1 µM, 48 h)","CellTox Green cytotoxicity fluorescence (CMK; 1 µM, 72 h)","CellTox Green cytotoxicity fluorescence (Kasumi-1; 0.01 µM, 24 h)","CellTox Green cytotoxicity fluorescence (Kasumi-1; 0.01 µM, 48 h)","CellTox Green cytotoxicity fluorescence (Kasumi-1; 0.01 µM, 72 h)","CellTox Green cytotoxicity fluorescence (Kasumi-1; 0.1 µM, 24 h)","CellTox Green cytotoxicity fluorescence (Kasumi-1; 0.1 µM, 48 h)","CellTox Green cytotoxicity fluorescence (Kasumi-1; 0.1 µM, 72 h)","CellTox Green cytotoxicity fluorescence (Kasumi-1; 1 µM, 24 h)","CellTox Green cytotoxicity fluorescence (Kasumi-1; 1 µM, 48 h)","CellTox Green cytotoxicity fluorescence (Kasumi-1; 1 µM, 72 h)","CellTox Green cytotoxicity fluorescence (MV4-11; 0.01 µM, 24 h)","CellTox Green cytotoxicity fluorescence (MV4-11; 0.01 µM, 48 h)","CellTox Green cytotoxicity fluorescence (MV4-11; 0.01 µM, 72 h)","CellTox Green cytotoxicity fluorescence (MV4-11; 0.1 µM, 24 h)","CellTox Green cytotoxicity fluorescence (MV4-11; 0.1 µM, 48 h)","CellTox Green cytotoxicity fluorescence (MV4-11; 0.1 µM, 72 h)","CellTox Green cytotoxicity fluorescence (MV4-11; 1 µM, 24 h)","CellTox Green cytotoxicity fluorescence (MV4-11; 1 µM, 48 h)","CellTox Green cytotoxicity fluorescence (MV4-11; 1 µM, 72 h)"
CC[C@H](NC(=O)[C@H](C)NC)C(=O)N1C[C@@H](O)C[C@H]1Cc1c(-c2[nH]c3cc(F)ccc3c2C[C@@H]2C[C@H](O)CN2C(=O)[C@H](CC)NC(=O)[C@H](C)NC)[nH]c2cc(F)ccc12 [Birinapant],0.985,0.974,0.988,0.998,0.996,1,0.983,1.03,0.952,0.993,1.03,1.05,1.02,1.1,1.2,1.04,1.26,1.5,0.987,0.989,1,0.988,1.04,1.08,1.03,1.2,1.32
Cc1c(C(=O)Nc2ccc(Oc3ccnc4[nH]cc(-c5ccccc5)c34)c(F)c2)c(=O)n(-c2ccc(F)cc2)n1C,1.01,1.02,1.1,0.997,1.02,1.01,0.945,0.956,1.02,1.01,1.02,0.998,,,,0.84,0.814,0.805,,,,,,,,,
COc1nc(OCc2cccc(-c3ccccc3)c2C)ccc1CNCCNC(C)=O [PD-1/PD-L1 inhibitor 2],1.01,0.96,0.968,0.99,0.951,0.928,0.99,0.983,0.956,1,0.98,0.994,0.997,1.02,1.01,0.978,1,0.999,1.02,0.96,1,0.984,0.959,0.944,0.985,1,1.01
Nc1cccc2c1CN(C1CCC(=O)NC1=O)C2=O (configuration not stated) [Lenalidomide],0.938,0.942,0.905,0.932,0.929,0.898,0.948,0.969,0.783,0.986,0.897,0.88,0.951,0.933,0.915,0.986,1,0.982,,,,,,,,,
CN1CCN(Cc2ccc(Nc3ncc(Cl)c(Nc4ccccc4S(=O)(=O)N(C)C)n3)cc2)CC1,0.958,0.972,0.913,1.07,1.56,1.32,2.06 (active),2.42 (active),1.62,0.957,0.97,0.961,0.997,1.34,1.49,1.47,1.66,1.72,0.95,0.961,0.975,1.14,1.93,2.27 (active),1.42,2.4 (active),2.55 (active)
Cc1nn(C)c(COc2ccc(N3CCN(S(=O)(=O)N(C)C)CC3)cc2)c1-c1cccc2c(CCCOc3cccc4ccccc34)c(C(=O)O)n(CCN3CCOCC3)c12,0.996,1,1,0.995,0.985,0.957,0.985,1.01,0.948,0.998,0.981,0.976,1.01,1.03,1.04,0.938,1.03,1.03,0.991,0.986,0.981,1.05,1.1,1.12,1.15,1.49,1.67
CN(C)CC[C@H](CSc1ccccc1)Nc1ccc(S(=O)(=O)NC(=O)c2ccc(N3CCN(Cc4ccccc4-c4ccc(Cl)cc4)CC3)cc2)cc1[N+](=O)[O-],0.932,0.938,0.907,0.982,0.992,1.02,1.48,1.67,1.52,1.07,1.11,1.18,1.17,1.49,1.66,1.44,1.81,1.84,,,,,,,,,
CN(C)CCCCC(=O)Nc1ccc(NC(=S)NC(=O)c2ccc(C(C)(C)C)cc2)cc1 [Tenovin-6],0.978,0.97,0.94,1,0.991,0.973,1.01,1.03,0.875,0.99,0.965,0.966,0.947,0.912,0.879,0.958,1,1.01,,,,,,,,,
O=C1NC(=NCc2cccs2)S/C1=C\c1ccc2ncccc2c1,1.02,1.04,1.07,0.996,1,0.991,1.03,1.09,1.08,0.99,0.991,0.96,1.01,1.04,1,1.02,1.01,1.01,0.976,0.968,0.981,0.997,0.979,0.955,1.05,1.12,1.15
CC1(C)CCC(c2ccc(Cl)cc2)=C(CN2CCN(c3ccc(C(=O)NS(=O)(=O)c4ccc(N[C@H](CCN5CCOCC5)CSc5ccccc5)c(S(=O)(=O)C(F)(F)F)c4)cc3)CC2)C1 [Navitoclax],0.932,0.931,0.932,1.24,1.36,1.36,1.62,2.39 (active),2.07 (active),1.04,1,1.05,1.22,1.53,1.7,1.57,2.07 (active),2.11 (active),0.946,1.02,1.07,1.04,1.41,1.67,1.32,2.56 (active),2.63 (active)
CNC(=O)c1ccccc1Nc1cc(Nc2ccc(N3CCOCC3)cc2OC)ncc1C(F)(F)F,0.924,0.935,0.912,0.928,0.933,0.917,0.946,1.02,0.957,0.924,0.952,0.976,0.976,0.988,0.96,0.928,1.03,1.08,0.941,0.941,0.949,0.936,0.967,0.972,0.979,1.18,1.39
CCN(CC)CCNC(=O)c1c(C)[nH]c(/C=C2\C(=O)Nc3ccc(F)cc32)c1C [Sunitinib],1.02,1.01,0.896,1,0.997,0.964,1.05,1.16,1.04,0.988,1.01,1.11,1.03,1.15,1.18,1.08,1.32,1.45,1.02,1.06,1.04,1.09,1.42,1.78,1.11,1.44,1.72
C=CCc1cccc(/C=N/NC(=O)CN2CCN(Cc3ccccc3)CC2)c1O,0.917,0.909,0.921,0.92,0.917,0.953,0.913,0.937,1.06,1,0.934,0.93,0.918,0.918,0.918,0.916,0.914,0.892,0.974,0.955,0.955,0.95,0.951,0.957,0.904,1.07,1.31
